Assay [1] is described as follows: qHTS assay to identify small molecule antagonists of the estrogen related receptor (ERR) signaling pathway from Tox21 library - cell viability counter screen (AID 1224834). Further: nearly all actives have a fitted effect of over 30% in size. Further: potency means the concentration at half of the fitted maximal effect. Summed up: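 Cytotoxicity of test substances is gauged in the same ERR cells used for the antagonist screen, after 17.5 h of compound treatment at 37 C, by CellTiter-Fluor fluorescence measured after 30 min.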
Background: In qHTS, concentration-response curves come from the screen itself.

Assay [2] deals with Luciferin 4-monooxygenase (Photinus pyralis) (UniProt P08659). Nature of the assay: qHTS assay to identify small molecule inhibitors of firefly luciferase (AID 1224835). Further: nearly all actives have a fitted effect of over 25% in size. Further: potency means the concentration at half of the fitted maximal effect. Summed up: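 Inhibition of purified Photinus luciferase is measured by luminescence. Substrate levels (D-luciferin, ATP) sit at their KM values. Each compound is tested in a concentration series.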
Sequence of Luciferin 4-monooxygenase (Photinus pyralis) (P08659 whole entry, looked up): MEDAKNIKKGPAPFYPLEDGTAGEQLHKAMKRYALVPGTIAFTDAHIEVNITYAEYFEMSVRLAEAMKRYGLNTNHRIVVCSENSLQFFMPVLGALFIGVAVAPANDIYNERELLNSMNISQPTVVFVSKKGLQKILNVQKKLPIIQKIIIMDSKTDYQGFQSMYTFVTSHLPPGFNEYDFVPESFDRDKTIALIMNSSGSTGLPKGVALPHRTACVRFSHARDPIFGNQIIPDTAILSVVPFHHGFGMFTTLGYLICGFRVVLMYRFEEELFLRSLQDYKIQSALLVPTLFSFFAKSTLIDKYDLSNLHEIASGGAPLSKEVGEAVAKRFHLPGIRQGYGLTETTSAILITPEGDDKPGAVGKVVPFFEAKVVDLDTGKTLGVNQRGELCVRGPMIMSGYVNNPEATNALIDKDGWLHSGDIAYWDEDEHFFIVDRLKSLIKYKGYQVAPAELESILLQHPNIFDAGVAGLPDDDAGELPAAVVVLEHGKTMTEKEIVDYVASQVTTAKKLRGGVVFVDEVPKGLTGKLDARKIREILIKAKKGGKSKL
The nature of assay [3]: qHTS assay to identify small molecule agonists of the constitutive androstane receptor (CAR) signaling pathway - cell viability counter screen (AID 1224836). Further: nearly all actives have a fitted effect of over 45% in size. Further: potency means the concentration at half of the fitted maximal effect. Summed up:
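Cell viability multiplexed with the CAR agonist screen: CellTiter-Fluor fluorescence after 23 hr at 37 C. HepG2-CYP2B6-hCAR cells got compounds at 15 concentrations with PK11195 at 0.75 uM final.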

Assay [4] can be described thus: qHTS assay to identify small molecule antagonists of the constitutive androstane receptor (CAR) signaling pathway - cell viability counter screen (AID 1224837). Further: nearly all actives have a fitted effect of over 45% in size. Further: potency means the concentration at half of the fitted maximal effect. Summed up: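 Multiplexed cytotoxicity read-out for the CAR antagonist screen: double-stable HepG2-CYP2B6-hCAR cells co-treated with 50 nM CITCO (final) and compound over 15 concentrations, incubated 23 hr, then assessed by CellTiter-Fluor fluorescence.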

Assay [5] concerns the target Nuclear receptor subfamily 1 group I member 3 (Homo sapiens) (UniProt Q14994). Briefly: qHTS assay to identify small molecule antagonists of the constitutive androstane receptor (CAR) signaling pathway (AID 1224838). Further: nearly all actives have a fitted effect of over 40% in size. Further: potency means the concentration at half of the fitted maximal effect. Summed up:
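Compounds were titrated across 15 concentrations onto HepG2 cells double-stably expressing hCAR and a CYP2B6-2.2kb reporter, together with 50 nM CITCO (final). After 24 h at 37 C, luciferase activity was measured by luminescence.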

For assay [6] the target is unchanged. Nature of the assay: qHTS assay to identify small molecule agonists of the constitutive androstane receptor (CAR) signaling pathway (AID 1224839).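 Further: HepG2 cells stably carrying human CAR and a CYP2B6 luciferase reporter; nearly all actives have a fitted effect of over 15% in size.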 Summed up: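 Luminescent ONE-Glo read-out after 24 hr, 37 C exposure of double-stable HepG2-CYP2B6-hCAR reporter cells to a 15-point compound series, in the presence of 0.75 uM PK11195 (final).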
Assay [7] is described as follows: qHTS assay to identify small molecule antagonists of the estrogen related receptor signaling pathway with the pleiotropic PPARgamma coactivator (PGC) from Tox21 10K library - cell viability counter screen (AID 1224840; active means well fitted cell-killing curve with a large enough effect in the repeat runs, not every such curve was filed as active; further: nearly all actives have a fitted effect of over 40% in size; further: potency means the concentration at half of the fitted maximal effect). Summed up:
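Step one, plate 2,000 PGC/ERR cells per well; step two, incubate 6 h at 37 C/5% CO2; step three, pin-transfer compounds; step four, incubate 17.5 h; step five, add CellTiter-Fluor and read fluorescence after 30 min.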

A short description of assay [8]: qHTS assay to identify small molecule antagonists of the estrogen related receptor signaling pathway with the pleiotropic PPARgamma coactivator (PGC) from Tox21 10K library (AID 1224841; call rule not given here; further: actives are mostly falling curves and most rising ones were filed inactive; nearly all actives have a fitted effect of over 50% in size; further: potency means the concentration at half of the fitted maximal effect). Summed up:
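Antagonism in this quantitative HTS is taken from loss of luciferase signal in PGC/ERR cells. Cells (2,000/well) are treated with compounds in DMSO after a 6 h settling period and read by One-Glo luminescence after 18 h.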

Assay [9] can be described thus: qHTS assay to identify small molecule agonists of the estrogen related receptor signaling pathway with the pleiotropic PPARgamma coactivator (PGC) from Tox21 10K library (AID 1224842). Further: nearly all actives have a fitted effect of over 15% in size. Summed up:
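Luminescence from One-Glo (30 min, room temperature) measured after PGC/ERR cells had 18 h at 37 C with pinned compound (23 nL in DMSO). Cells had been seeded at 2,000 per well and pre-incubated 6 h.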

Assay [10] concerns the target Thyrotropin receptor (Homo sapiens) (UniProt P16473). Briefly: qHTS assay to identify small molecule agonists of the thyroid stimulating hormone receptor (TSHR) signaling pathway (AID 1224843; calls by dose curve; further: nearly all actives have a fitted effect of over 45% in size). Summed up: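 HEK293 cells stably bearing the thyrotropin receptor were plated at 800 cells/well and challenged with compound (30 min, RT). Accumulated cAMP was quantified via cAMP-d2 competing for cryptate-tagged antibody.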

Assay [11] in a line: qHTS assay to identify small molecule agonists of the hypoxia (HIF-1) signaling pathway - cell viability counter screen (AID 1224844; calls by dose curve; further: nearly all actives have a fitted effect of over 50% in size; further: potency means the concentration at half of the fitted maximal effect). Summed up: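 Tox21 10K compounds were added to HRE-bla ME-180 cells (0.5% dialyzed FBS) and incubated 17 hrs at 37C; ATP-based CellTiter-Glo luminescence then reported cell viability in the same wells.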
Assay [12] is described as follows: qHTS assay to identify small molecule agonists of H2AX (AID 1224845; active means well fitted activation curve with a large enough effect in the signal ratio in the repeat runs, not every such curve was filed as active; the % refers to the signal ratio). Summed up: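 Phospho-H2AX Ser139 measured by HTRF (ex 320 nm; em 665 and 620 nm) after 24 hr antibody incubation. Compounds, 15 concentrations, 0.76% DMSO, were applied to CHO-K1 cells for 3hr at 37C before lysis.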
The nature of assay [13]: qHTS assay to identify small molecule agonists of the hypoxia (HIF-1) signaling pathway (AID 1224846; active means well fitted activation curve with a large enough effect in the signal ratio in the repeat runs, not every such curve was filed as active; the % refers to the signal ratio). Summed up:
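Steps: seed ME-180 HRE-bla cells (2,000/well, 0.5% dialyzed FBS); incubate 5 hrs at 37C; pin-transfer compounds or DMSO; incubate 17 hrs; add LiveBLAzer B/G substrate CCF4-AM; measure reporter activation by FRET.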

A short description of assay [14]: qHTS assay to identify small molecule antagonists of the estrogen related receptor (ERR) signaling pathway from Tox21 library (AID 1224848). Further: nearly all actives have a fitted effect of over 50% in size. Further: potency means the concentration at half of the fitted maximal effect. Summed up: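 Reading was by luminescence 30 min after ONE-Glo addition. Before that, ERR cells at 2,000 per well had rested 6 h at 37 C/5% CO2 and then received pin-tooled compounds in DMSO for 18 h at 37 C.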
Assay [15] is described as follows: qHTS RealTime-Glo MT Cell Viability Assay in HepG2 cells - 24 hour (AID 1224867). Further: nearly all actives have a fitted effect of over 50% in size. Summed up:
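Compound treatment began 5 h after plating HepG2 cells (600/well) with NanoLuc luciferase and prosubstrate. Plates stayed at 37 C for 40 h; luminescence was captured at six time points, 0 h through 40 h.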

A short description of assay [16]: qHTS RealTime-Glo MT Cell Viability Assay in HEK293 cells - 32 hour (AID 1224868). Summed up:
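Quantitative high-throughput screen of the Tox21 10K library in HEK293: cells and RealTime-Glo reagents plated together, compound added at 5 h, luminescence monitored through 40 h at 37 C.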

Assay [17] is described as follows: qHTS RealTime-Glo MT Cell Viability Assay in HepG2 cells - 40 hour (AID 1224870). Further: nearly all actives have a fitted effect of over 50% in size. Summed up:
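Real-time viability: cells seeded at 600 per well together with NanoLuc and cell-permeant prosubstrate, compounds added after 5 h incubation. Luminescence tracked at 0, 8, 16, 24, 32 and 40 h of exposure.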

Assay [18] is described as follows: qHTS assay to identify small molecule agonists of the estrogen related receptor (ERR) signaling pathway from Tox21 library (AID 1224849; calls by dose curve; further: nearly all actives have a fitted effect of over 15% in size). Particulars: ERR reporter cell line, ONE-Glo luciferase, 18 h; at 92.4 µM (top of the series) unless noted. Summed up: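 Agonist signal is luciferase luminescence from an ERR reporter cell line treated 18 h at 37 C with DMSO-dissolved compounds, read 30 min after ONE-Glo addition at room temperature.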

The nature of assay [19]: A CellTox Green Cytotoxicity Assay to monitor cytotoxicity in HEK293 cells - 0 hour (AID 1224869). Further: nearly all actives have a fitted effect of over 50% in size. Summed up: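 Cytotoxicity was tracked continuously in HEK293 cells by a DNA-binding dye excluded from viable cells. Compounds were transferred in DMSO 5 h after seeding; fluorescence was recorded at intervals up to 40 h.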
Assay [20] is described as follows: qHTS assay to identify small molecule agonists of H2AX - cell viability counter screen (AID 1224847; calls by dose curve;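 further: wild-type CHO-K1 cells; top concentration of the series differs between compounds; nearly all actives have a fitted effect of over 30% in size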). Summed up: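 Counter-screen for viability: CellTiter-Glo ATP luminescence read after 3 h compound treatment (15-point titration, 0.76% DMSO final) of CHO-K1 cells at 37C, with 30 min room-temperature reagent incubation.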

Values without a mark were called inactive. Inconclusive results are not listed. Active and inactive are the calls of the source. Unless noted, the call rests on the fitted dose curve; in most records, active means well fitted curve in the direction sought with a large enough effect in the repeat runs; inconclusive means weak or mixed curves; inactive means no such curve, though single readings can be large; an effect the other way counts as inactive or inconclusive.

The values below come from PubChem BioAssay (Tox21).
On the % scale 0 is the no-effect control and ±100 the full control effect.

Sequence of Thyrotropin receptor (Homo sapiens) (P16473 whole entry, looked up): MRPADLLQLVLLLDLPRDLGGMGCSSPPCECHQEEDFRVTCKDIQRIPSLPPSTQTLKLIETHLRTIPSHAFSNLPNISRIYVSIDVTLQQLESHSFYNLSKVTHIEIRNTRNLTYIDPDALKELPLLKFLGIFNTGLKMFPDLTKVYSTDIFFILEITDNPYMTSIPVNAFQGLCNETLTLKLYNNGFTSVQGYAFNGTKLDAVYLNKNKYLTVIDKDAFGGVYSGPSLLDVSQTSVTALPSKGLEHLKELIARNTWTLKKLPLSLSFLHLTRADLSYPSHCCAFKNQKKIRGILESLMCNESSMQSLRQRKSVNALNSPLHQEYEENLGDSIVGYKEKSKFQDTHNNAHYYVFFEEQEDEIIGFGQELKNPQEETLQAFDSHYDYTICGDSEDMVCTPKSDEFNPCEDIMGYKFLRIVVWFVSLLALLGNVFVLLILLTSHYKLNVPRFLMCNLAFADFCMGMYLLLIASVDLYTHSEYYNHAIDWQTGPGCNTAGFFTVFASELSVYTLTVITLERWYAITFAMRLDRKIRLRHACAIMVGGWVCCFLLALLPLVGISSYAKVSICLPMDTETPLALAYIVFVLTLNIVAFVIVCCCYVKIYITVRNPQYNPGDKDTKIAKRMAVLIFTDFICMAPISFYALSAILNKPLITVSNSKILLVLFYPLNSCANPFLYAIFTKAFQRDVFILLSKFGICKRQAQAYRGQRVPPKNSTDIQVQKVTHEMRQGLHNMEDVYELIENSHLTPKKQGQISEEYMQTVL
Sequence of Nuclear receptor subfamily 1 group I member 3 (Homo sapiens) (Q14994 whole entry, looked up): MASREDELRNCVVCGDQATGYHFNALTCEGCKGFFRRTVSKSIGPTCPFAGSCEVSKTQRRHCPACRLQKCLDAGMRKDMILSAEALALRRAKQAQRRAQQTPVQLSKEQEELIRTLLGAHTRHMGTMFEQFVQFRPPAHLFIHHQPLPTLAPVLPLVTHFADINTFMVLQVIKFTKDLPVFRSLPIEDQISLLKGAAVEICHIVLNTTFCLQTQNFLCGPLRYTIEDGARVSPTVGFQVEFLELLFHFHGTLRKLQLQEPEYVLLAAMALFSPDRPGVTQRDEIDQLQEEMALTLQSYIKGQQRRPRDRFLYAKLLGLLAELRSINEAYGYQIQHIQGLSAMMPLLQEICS

`Cl/C=C\CCl`: the Potency result in [1], in assay [2], in assay [3], in assay [4], in assay [5] and in assay [6] was “inactive” each time. Moreover, the Potency result in assay [7], in [8], in [9], in assay [10], in [11] and in [12] was “inactive” in each case. Also, the Potency entry in assay [14], in assay [15], in assay [16] and in [17] was “inactive” each time. Moreover, the result in assay [13] was inactive.

Turning to `CC[C@H](C)[C@H]1O[C@]2(C=C[C@@H]1C)C[C@@H]1C[C@@H](C/C=C(\C)[C@@H](O[C@H]3C[C@H](OC)[C@@H](O[C@H]4C[C@H](OC)[C@@H](O)[C@H](C)O4)[C@H](C)O3)[C@@H](C)/C=C/C=C3\CO[C@@H]4[C@H](O)C(C)=C[C@@H](C(=O)O1)[C@]34O)O2`, the Potency in assay [1] was 16.1 µM (active); in assay [3], 32.2 µM (active); in assay [4], 32.2 µM (active); in assay [5], 40.5 µM (active); in assay [7], 28.7 µM (active); in [8], 7.2 µM (active). Further, the Potency was 28.9 µM (active) in assay [11] and 7.2 µM (active) in assay [14]. For the same compound, the Potency entry in assay [2], in assay [6] and in assay [19] was “inactive” each time. For the same compound, the activity change, positive = activation in assay [18] was -67% [at 42.5 µM].

Consider `CCC(C)(C)C(=O)OC1=C(c2ccc(Cl)cc2Cl)C(=O)OC12CCCCC2`, for which the Potency result in assay [1], in assay [3], in assay [4], in [5], in assay [6] and in assay [7] was “inactive” throughout. The Potency entry in [8], in [10], in [12], in [20], in assay [14] and in assay [15] was “inactive” each time. Besides, the Potency result in assay [16] was “inactive”. Besides, in [2], the Potency was 31.7 µM (active).

As for `CN(CCCC(=O)c1cccnc1)N=O`, the Potency entry in assay [1], in assay [2], in [3], in assay [4], in assay [5] and in [6] was “inactive” in each case. Besides, the Potency entry in assay [7], in [10], in [11], in assay [12], in [20] and in assay [15] was “inactive” each time. The Potency result in assay [16] and in assay [19] was “inactive” each time. In assay [13], the call was inactive.
